Sampled rows, rich in hits. Any-hit rate of the full collection: about 3.1%.
ELG1 DNA repair – inhibitors of ELG1-dependent DNA repair in HEK293T cells; HEK293T ELG1-luciferase reporter, luminescence, 16 h; DNA damage induced by 5-fluorouridine; hit rate 2.3% among 330,000; Potency, µM (top dose mostly 46.1 µM), for inactives: at the highest dose activity change, negative = inhibition, usual class: inhibitors; note: potency is the fitted concentration of half-maximal effect; % is set by controls: 0 for no effect and ±100 for the full control effect; nearly all actives have a fitted effect of over 55% in size
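Overnight (16 hr) co-exposure of 2,000 cells/well to 5-fluorouridine and compound at 37 °C preceded detection. Luciferase was quantified via ONE-Glo luminescence; loss of signal denotes inhibition.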
Nrf2 activator – activates Nrf2 signaling. hit rate 0.31% among 410,000. AREc32 ARE-luciferase reporter (MCF7-derived line), luminescence, 24 h. Potency, µM (top dose mostly 46.1 µM), inactives show at the top dose activation, actives largely listed as activators; note: potency is the fitted concentration of half-maximal effect; % of control where 0% means no effect; nearly all actives have a fitted effect of over 65% in size
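ARE activation measured as luciferase luminescence (Steady-Glo, 30 min RT) in AREc32_Fluc cells after 24 hr compound exposure at 37 deg C, 5% CO2; cells seeded overnight at 1000/well in OPTI-MEM, 5% FBS.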
IL-2 act – activates IL-2 in a cell-based reporter assay; IL-2 activation reporter assay, cell-based qHTS; stimulated with anti-CD3/CD4/CD28 beads; in transgenic mouse T cells; AID 652025; activation, % (series mostly up to about 46 µM); hit rate 0.065% among 360,000; in the data active = activation above about 50%; inconclusive = mostly about 30% to 49%; note: 0% is about no effect
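Unstimulated transgenic mouse T cells, 750 per well, received compound and, after 60 minutes, anti-CD3/anti-CD4 bead plus anti-CD28 stimulation. EGFP and DsRed were quantified after 18 hours.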
BRCA1 expr act – increases BRCA1 expression; MCF7-BRCA1-FFLuc reporter, luminescence, 48 h; response scale: scaled: vehicle 0%, 10 µM genistein 100%; Potency, µM (titrated, usually from 46.1 µM), without a hit: at the highest dose activation, actives largely listed as activators; AID 624202; hit rate 1.1% among 380,000; note: potency is the fitted concentration of half-maximal effect; nearly all actives have a fitted effect of over 80% in size
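Reporter cells (MCF7, BRCA1 promoter-firefly luciferase) received library compounds across a concentration series for 48 h. End-point luminescence was measured and concentration-effect curves derived after normalization.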
* marks the source's active call; other numbers are inactive results; u = inconclusive; x = no result shown; ! = not active in a repeat; [ ] = dose if it differs, or a comment. Unless noted, calls come from the whole dose curve; as a rule, active = well fitted curve in the direction sought with a large enough effect; inconclusive = small, poorly fitted or top-dose-only effect, or another doubt; inactive = no such curve, though single readings can be large; an effect the other way counts as inactive or inconclusive.

SMILES	ELG1 DNA repair	Nrf2 activator	IL-2 act	BRCA1 expr act
CCS(=O)(=O)N1Cc2ccccc2CC1C(=O)Nc1cccc(OC)c1 (stereo unspecified)	2.3µM*	3%	1	-17%
Cc1nc(NCc2ccc(S(N)(=O)=O)cc2)c2c(C)c(C)sc2n1	5%	-1%	0	-4%
Cc1ccc(OCCSc2nc3ccccc3n2CC(=O)N2CCCCC2)c(C)c1	x	0%	x	-5%
Cc1cccc(N2CCN(S(=O)(=O)c3ccc4c(c3)C(C(C)C)C(=O)N4)CC2)c1C (stereo unspecified)	x	0%	x	-41%
CCOC(=O)c1c(NC(=O)C2=C(C)NC(=S)NC2c2ccc(C)cc2)sc(C)c1C (stereo unspecified)	u	2%	-4	-71%
COc1ccc(OC)c(C2CC(=O)c3c([nH]c(C(=O)OCC4CCCO4)c3C)C2)c1 (stereo unspecified)	10µM*	-2%	-3	-32%
O=C(c1ccco1)N1N=C(c2ccc(Br)cc2)CC1c1ccco1 (stereo unspecified)	11µM*	-1%	0	1%
COc1ccc([C@H]2C[C@H](O)[C@@H](n3cc(COC(=O)c4ccccc4)nn3)CN2CC2CCCCC2)cc1	x	-6%	-3	-72%
O=C1C[C@H]2[C@H](CO)[C@@H](OC(=O)c3ccc(-c4ccccc4)cc3)C[C@H]2O1	u	5%	-1	13µM*
CC1CN(S(=O)(=O)c2ccc(C(=O)Nc3nnc(-c4ccc5c(c4)CCCC5)o3)cc2)CC(C)O1 (stereo unspecified)	2.6µM*	0%	-3	-27%
CCOc1cc(/C=C/c2ccc3cccc([N+](=O)[O-])c3n2)cc(Cl)c1O	8.2µM*	u	-4	-74%
Cc1cccc(-n2c(SCC(=O)Nc3ccccc3C)nc3c(oc4ccccc43)c2=O)c1	x	0%	x	x
CCCC(=O)Oc1c(Sc2ccc(Cl)cc2)c(C)nn1-c1ccccc1	x	0%	x	x
COc1cccc(NC(=O)N2CCc3ccccc3C2)c1	u	6%	1	11µM*
CC(C)(C)c1ccc(S(=O)(=O)Nc2ccc(C(O)(C(F)(F)F)C(F)(F)F)cc2)cc1	x	-3%	-1	-46%
COC(=O)c1ccccc1NC(=S)N(Cc1ccc2c(c1)OCO2)Cc1cc2ccc(OC)cc2[nH]c1=O	7.3µM*	0%	3	-24%
c1cc(Nc2ncnc3sccc23)cc(-c2nnc3n2CCCCC3)c1	23µM*	4%	0	-27%
O=C1C(c2ccc(F)cc2)N(CCc2ccccc2)C(=O)CN1C1CCCCCC1 (stereo unspecified)	x	0%	x	x
COc1cc2c(NC3CCN(C)CC3)nc(N3CCCN(C)CC3)nc2cc1OCCCC(C)C	x	x	x	-70%
Cc1cccc(CSc2cn(CC(=O)N3CCCCCC3)c3ccccc23)c1	x	9%	x	x
c1cc(-c2sc(-c3ccncc3)c(-c3ccncc3)c2-c2ccncc2)ccn1	18µM*	0%	-3	-18%
O=c1[nH]c2cc3c(cc2cc1CN(Cc1ccccc1)Cc1nnnn1Cc1ccco1)OCCO3	u	3%	5	-74%
CC(C)CN(CC(C)C)c1ccc(/C=C/c2nc3ccccc3s2)cc1	x	x	x	-4%
Cc1cccc(C)c1NC(=O)Cn1c(=O)cc(C)c2c(C)nn(-c3cccc(Cl)c3C)c21	x	0%	x	21%
O=C(CCCSc1nc2ccccc2s1)NCc1ccco1	u	24%	3	-51%
SMILES	ELG1 DNA repair	Nrf2 activator	IL-2 act	BRCA1 expr act
CCOC(=O)c1sc(N)c(C(=O)Nc2ccccc2)c1C	u	4%	0	13µM*
CCO[C@H]1OC(C(=O)N2CCN(Cc3ccc4c(c3)OCO4)CC2)=C[C@@H](c2cn(C(C)=O)c3ccccc23)[C@@H]1CCCO	10µM*	-1%	-3	-23%
c1ccc(N2CCN(c3nc4cc5c(cc4s3)OCO5)CC2)cc1	u	3%	0	4µM*!
O=C1c2cccc3c([N+](=O)[O-])ccc(c23)C(=O)N1CCc1ccccn1	0%	u	5	-22%
CC12CN3CC(c4ccccc4)(CN(C1)C3c1ccc(Cl)cc1)C2=O (stereo unspecified)	x	-1%	x	x
Cc1[nH]c2ccccc2c1N=Nc1cccc(C(=O)O)c1	u	3%	1	3.2µM*
CC1(C)CC(N2CCOCC2)=CC(=S)N1	x	0%	0	-6%
CCCC(C)NC(=O)CN(Cc1ccco1)S(=O)(=O)c1ccccc1 (stereo unspecified)	17%	-1%	0	-2%
COc1ccc(-n2cnc3ccccc32)cc1	8.2µM*	-1%	-2	83%
COc1ccccc1NC(=O)c1cc2c(CO)cnc(C)c2oc1=Nc1cc(OC)c(OC)c(OC)c1	1%	0%	-4	-17%
Cc1ccc2nc(-c3cccc(NC(=O)c4ccco4)c3)[nH]c2c1	u	6%	-2	40%
CCCc1ccc(-c2cc(C(=O)NN3CCOCC3)c3ccccc3n2)cc1	u	3%	1	14µM*

Screens from PubChem BioAssay.
